# The list is not random: actives were taken first. Their share in the collection is about 3.5%.
# GPR151 ag – activators of human GPR151, primary screen, cell-based, PathHunter beta-arrestin, luminescence; PathHunter beta-arrestin GPR151 cells; activation, % at 11.2 µM; actives 1% (n = 650,000); G-protein coupled receptor 151 (Homo sapiens), Q8TDV0; in the data active = activation above about 4.9%;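 also: 0% = median of compound wells and 100% = cells with positive control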
# FBW7 act – FBW7 E3 ligase activators, primary screen, biochemical, AlphaScreen, human. AID 1259310, 2017. AlphaScreen FBW7–phospho-cyclin E peptide binding, activator screen. actives 0.13% (n = 650,000). normalized activity (activation), % at 26.1 µM; in the data active = normalized activity above about 1.9%;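 also: purified mutant Fbw7 with reduced substrate affinity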
# Target sequence (Q969H0 whole entry, looked up): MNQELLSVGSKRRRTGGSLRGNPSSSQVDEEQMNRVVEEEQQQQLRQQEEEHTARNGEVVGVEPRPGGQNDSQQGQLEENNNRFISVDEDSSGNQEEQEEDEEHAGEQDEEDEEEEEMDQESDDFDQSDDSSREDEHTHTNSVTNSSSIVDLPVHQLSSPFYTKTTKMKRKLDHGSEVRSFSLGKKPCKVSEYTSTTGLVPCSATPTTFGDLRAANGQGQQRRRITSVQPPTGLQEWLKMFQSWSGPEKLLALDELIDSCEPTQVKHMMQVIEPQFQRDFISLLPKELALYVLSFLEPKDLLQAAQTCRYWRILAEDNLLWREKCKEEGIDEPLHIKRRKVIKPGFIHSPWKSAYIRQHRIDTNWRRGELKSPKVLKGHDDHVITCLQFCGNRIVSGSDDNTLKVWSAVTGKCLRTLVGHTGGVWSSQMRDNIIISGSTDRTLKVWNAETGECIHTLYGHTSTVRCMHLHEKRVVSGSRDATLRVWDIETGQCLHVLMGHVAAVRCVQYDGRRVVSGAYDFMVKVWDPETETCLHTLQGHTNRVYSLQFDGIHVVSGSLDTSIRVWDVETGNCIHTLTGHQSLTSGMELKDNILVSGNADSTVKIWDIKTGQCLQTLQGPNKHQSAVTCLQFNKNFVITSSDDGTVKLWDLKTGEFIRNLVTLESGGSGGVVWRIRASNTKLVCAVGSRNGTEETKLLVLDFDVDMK
# TEAD-YAP block – TEAD-YAP interaction inhibition, primary screen, TEAD-YAP interaction inhibitor project, luminescence, HEK-TIYL cells. TEAD-Gal4/YAP UAS-luciferase luminescence. AID 1259422, 2018. inhibition, % at 9.12 µM. actives 1.4% (n = 640,000); in the data active = inhibition above about 32%;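 also: 0% = median of test compound wells and 100% = reference inhibitor wells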
# MITF inh – MITF inhibitors, primary screen, biochemical, AlphaScreen, human; inhibition, % at 2.6 µM; AID 1259374, 2018; Microphthalmia-associated transcription factor (Homo sapiens), O75030; AlphaScreen MITF homodimerization, bead proximity signal; actives 0.91% (n = 650,000); in the data active = inhibition above about 50%;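 also: 0% = vehicle wells with protein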
# GPR151 confirm – GPR151 activators, triplicate retest, confirmation, cell-based, PathHunter beta-arrestin, luminescence; shares compounds with GPR151 ag; GPR151 PathHunter beta-arrestin cells, 90 min; % of EA-reagent control over plate median; activation, % at 11.2 µM; 6,700 tested, under 10 active;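 active = mean percent activation across replicates above the confirmation screen cutoff of 4.91%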
# GPR119 ag – GPR119 activators in beta-arrestin cells, counter-screen for GPR151 activator project, cell-based, PathHunter beta-arrestin, luminescence, triplicate; shares compounds with GPR151 ag; 90 min; 0 = compound-well median, 100 = enzyme-acceptor control; activation, % at 11.2 µM; actives 0.3% (n = 6,700);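 active = mean percent activation in the counterscreen above 29.09%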;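 also: counterscreen on off-target GPR119 to flag nonselective hits from the GPR151 activator screen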
# Active calls of the source: *; · = not tested or not shown; ! = a repeat was not active.
SMILES,GPR151 ag,FBW7 act,TEAD-YAP block,MITF inh,GPR151 confirm,GPR119 ag
Cc1cc(C)nc(NS(=O)(=O)c2ccc(NC(=O)CCc3ccccc3)cc2)n1,-2,0,6,0,·,·
Nc1nc(NCCOc2ccccc2)cc(Nc2ccccc2)n1,1,0,-13,2,·,·
CC(C)[C@H]1CN(Cc2ccccc2F)CCN1C(=O)c1ccncc1,0,0,-10,-3,·,·
Cc1c(C(=O)Nc2cccc([N+](=O)[O-])c2)sc2ncn(C)c(=O)c12,-2,0,-10,-2,·,·
Cc1nnc(-c2ccccc2)c(=O)n1/N=C/c1ccc2c(c1)OCO2,8.1*,0,-6,-9,0,8
CCCNc1cc(Nc2ccncn2)nc(N)n1,18*,0,-4,2,0,3
COc1cc(Nc2ccc(NC(=O)Nc3ccccc3)cc2)nc(C)n1,7.9*,0,-6,-9,0,7
CCN(C(=O)C1CCCN1S(=O)(=O)c1cccc2nsnc12)c1cccc(C)c1 (stereo not drawn),8.2*,0,7,17,-1,2
Cc1nc(NC(C)c2ccccc2)cc(-c2ccccc2F)n1 (stereo not drawn),5.8*,0,2,12,-2,-10
Cc1ccc(NC(=O)CC2Sc3ncnn3C2=O)cc1 (stereo not drawn),1,0,-8,-6,·,·
O=C(OCc1nc2ccccc2s1)c1ccc(O)cc1,-6,0,-13,6,·,·
CCS/C(=C(\C#N)C(N)=O)c1ccc(-c2ccccc2)[nH]1,5.2*,0,7,-2,0,5
Nc1nc(NC(=O)C(Cl)(Cl)Cl)nn1-c1ccccc1,7.0*,-1,-5,25,0,-14
O=C(CNC(=S)N(Cc1cccs1)C1CCCCC1)NC1CCCC1,6.2*,0,7,2,-1,4
O=C1Nc2c(I)cccc2C1=O,-1,0,6,11,·,·
CCN(CC)CCOC(=O)c1ccc(NC(=O)CNC(=O)C2CCCCC2)cc1,5.9*,0,10,10,0,-8
O=C(Cn1cnc2c(nnn2-c2cccc(Cl)c2)c1=O)Nc1ccc(F)cc1,1,0,-1,12,·,·
O=C1NCC(O)=C1C=Nc1ccccc1,5.2*,0,3,-2,-2,-15
COc1ccc(-n2nc(C(=O)NCC(=O)Nc3ccc(OC)c(OC)c3)c3ccccc3c2=O)cc1Cl,6.3*,0,31,13,0,3
O=C(NCCN1CCN(Cc2ccc(Br)cc2)CC1)C(=O)Nc1ccc(Cl)cc1,0,0,4,0,·,·
CN=c1nc(-c2ccccc2)n(-c2ccccc2)s1,0,0,-7,2,·,·
O=C(NCc1ccccc1Br)c1ccco1,6.1*,0,-3,7,-1,-10
CCOC(=O)c1c(NC(=O)c2ccc(Br)cc2)sc(C(=O)Nc2ccccc2)c1C,-1,0,-19,17,·,·
COc1ccc(NC(C)C(=O)N/N=C/c2ccccc2Cl)cc1 (stereo not drawn),7.3*,0,6,17,0,-7
CC(=O)Oc1c([N+](=O)[O-])cc2c(c1Br)CCCC2,0,0,-2,-15,·,·
SMILES,GPR151 ag,FBW7 act,TEAD-YAP block,MITF inh,GPR151 confirm,GPR119 ag
CCN1CCN(C(C)Cc2ccc(F)cc2)CCC1=O (stereo not drawn),2,0,1,9,·,·
Cc1cccc(CNC(=O)CC2C(=O)NCCN2Cc2c(F)cccc2Cl)n1 (stereo not drawn),5.1*,0,9,-3,1,5
Fc1ccc(C(CCCN2CCN3CCCC3C2)c2ccc(F)cc2)cc1 (stereo not drawn),1,0,-1,-4,·,·
Cc1nn(C)c(Cl)c1CN1CCN(C2CCCCC2)C(CCO)C1 (stereo not drawn),8.9*,0,8,9,0,-1
CCCCCCCC1=NN2C(=N)/C(=C/c3ccc(-c4ccccc4[N+](=O)[O-])o3)C(=O)N=C2S1,5.6*,1,-1,5,0,8
CC(Oc1ccccc1)C(=O)N1CCN(c2cccc(Cl)c2)CC1 (stereo not drawn),1,0,3,-2,·,·
COC(=O)C(C)n1c(=O)c2c(nc3n(-c4cc(C)cc(C)c4)c(C)c(C)n23)n(C)c1=O (stereo not drawn),0,0,12,-11,·,·
N#CC1=C(N)N(c2sc3c(c2C#N)CCCC3)C2=C(C(=O)CCC2)C1c1cccc([N+](=O)[O-])c1 (stereo not drawn),1,0,-1,8,·,·
CCN(CCO)c1ccc(NC2=C(NC(C)=O)C(=O)c3ccccc3C2=O)cc1,5.1*,0,61*,8,0,12
CC(=O)c1ccc(-c2ccc(NCCN3CCOCC3)nc2)s1,-1,0,7,6,·,·
Cc1ccccc1NC(=O)CCn1cccc1,0,0,10,16,·,·
Clc1ccc2c(c1)CCc1cccnc1C2=C1CCNCC1,7.8*!,0,-16,6,0,11
Oc1cccc(C(c2ccc3cccnc3c2O)N2CCCC2)c1 (stereo not drawn),1,-1,18,39,·,·
CC(C)Nc1cc(N(C)CCO)c2noc3c2c1C(=O)c1ccccc1-3,0,0,15,26,·,·
CSCCNCc1c(C(=O)N2CCCCC2)nc2c(C)cccn12,9.0*,0,-1,5,0,3
CC[n+]1c(/C=C/N(C)c2ccccc2)oc(-c2ccccc2)c1-c1ccccc1,5.7*,0,92*,2,1,18
O=C(COC(=O)C1CCC(=O)N1)Nc1nc2ccccc2s1 (stereo not drawn),6.0*,0,-4,7,0,-1
COc1ccc(CN2CCN(C(=O)c3ccccc3)CC2)cc1,-1,0,1,38,·,·
COC(=O)c1cc2c(N3CCC(Cc4ccccc4)CC3)ncnc2s1,5.5*,0,-2,5,2,6
O=C(CCC1CCCCC1)Nc1ccc(S(=O)(=O)N2CCCC2)cc1,1,-1,0,-26,·,·
O=C(N/N=C\c1ccc(Br)cc1)c1cc([N+](=O)[O-])cc([N+](=O)[O-])c1,-1,0,-3,3,·,·
CC1=C(C(=O)OCc2ccccc2)C(c2cccc(Cl)c2)NC(=O)N1 (stereo not drawn),5.0*,0,-22,-10,1,-3

# Screening data: PubChem, The Scripps Research Institute Molecular Screening Center
